Compound activity (PubChem BioAssay)
Compounds with a hit are over-represented: about 12% of the library has one in this group of screens.
ROMK primary: ROMK potassium channel modulators, primary screen, cell-based, thallium flux, MLSMR library; ATP-sensitive inward rectifier potassium channel 1 (Homo sapiens), P48048; Tet-inducible ROMK, thallium flux fluorescence; actives lie on both sides; B-score at 10 µM; 130,000 tested, 2% active;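 active = signal ratio slope over the read window, or its plate-corrected B-score, at least 3 SD from the plate mean, either direction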;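 also: B-score of the F/F0 ratio slope over 7 to 12 s after thallium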
Target sequence (P48048 whole entry, looked up): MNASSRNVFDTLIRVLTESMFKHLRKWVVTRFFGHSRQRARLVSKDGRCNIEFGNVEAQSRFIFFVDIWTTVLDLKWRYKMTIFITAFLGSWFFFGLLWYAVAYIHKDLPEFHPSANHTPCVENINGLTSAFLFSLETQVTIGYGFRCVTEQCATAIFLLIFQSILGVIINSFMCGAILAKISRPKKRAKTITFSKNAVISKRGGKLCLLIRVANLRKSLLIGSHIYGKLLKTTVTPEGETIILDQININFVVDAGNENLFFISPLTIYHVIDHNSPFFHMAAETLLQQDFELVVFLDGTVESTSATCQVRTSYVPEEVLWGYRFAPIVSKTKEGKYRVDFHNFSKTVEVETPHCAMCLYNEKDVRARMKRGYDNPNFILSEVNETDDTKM
Cl transport mod: KCC2 cotransporter modulators, thallium flux, primary screen, cell-based, HEK293 KCC2, FluoZin-2 fluorescence, MLSMR. Solute carrier family 12 member 5 (Homo sapiens), Q9H2X9. KCC2 cells, thallium flux FluoZin-2 fluorescence. B-score of Tl+ flux slope (higher = more flux/activation; lower = inhibition) at 10 µM. 190,000 tested, 2.2% active. AID 1456, 2008;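 active = thallium flux slope and its plate-corrected score both differing from the plate sample mean at a set confidence after two filtering rounds, in either direction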;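 also: slope of fluorescence scaled to starting intensity during 10 to 20 s after thallium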
WT yeast gro inh: growth inhibition of WT strain, primary screen, mitochondrial fusion inhibitor project, WT and mutant strains, chemical genetic | mitochondrial fusion phenotypic screen | inhibition, % at 10 µM | 190,000 tested, 2.1% active; in the data active = inhibition above about 58%; tested in S. cerevisiae
m-calpain inh: inhibitors of pig calpain II, primary screen, biochemical, fluorogenic peptide substrate, 1536-well; purified calpain II, 30 min; inhibition, % at 16 µM; 220,000 tested, 0.37% active; AID 1236, 2008;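 active = inhibition above about 50%, limit read from the data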
L major viab: Leishmania major promastigote growth inhibition, primary screen; inhibition, % at 10 µM; Leishmania major promastigotes, resazurin fluorescence viability; 200,000 tested, 9% active; in the data active = inhibition above about 50%;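 also: promastigotes grown with compound for 44 hours at 28 °C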
An asterisk follows results filed as active; · = no result given.

SMILES	ROMK primary	Cl transport mod	WT yeast gro inh	m-calpain inh	L major viab
CN1CCN(Cc2cc(=O)oc3cc4c(cc23)CCC4)CC1	-0.649	·	-11.7	-15.3	65.4*
COc1cccc(NC(=O)CC2COc3ccccc3O2)c1 (stereo not given)	0.399	0.254	-8.8	-1.3	56.5*
Cc1cccc(-n2c(N)cc(=O)nc2SCC(=O)Nc2nnc(C)s2)c1	0.89	-0.148	13.3	14.3	-0.1
COc1ccc(CN(C)CC(=O)Nc2ccc(Cl)cc2F)c(OC)c1	·	-1.71	·	3.1	·
O=C(O)CSC(C(=O)Nc1ccc(Br)cc1)c1ccccc1 (stereo not given)	-0.0967	0.277	-5.2	30.1	-4.9
COc1ccc(C(=O)ON=C2C=C(C)C(=O)C(C)=C2)cc1	·	0.828	-6.0	5.0	100.4*
O=C(NC(=S)NCc1cccnc1)c1cccc2ccccc12	-0.18	0.781	-13.6	23.9	-4.3
O=C1/C(=C\Nc2ccc(Cl)cc2)CCN1c1ncccn1	·	·	11.2	10.4	3.3
CCn1cc(C(=O)O)c(=O)c2cnc(N3CCN(C(=S)Nc4ccccc4Cl)CC3)nc21	·	-1.51	·	19.1	·
O=C(CSc1ncnc2[nH]ncc12)Nc1cccc(Oc2ccccc2)c1	0.606	-0.97	30.8	42.2	-1.6
CCOC(=O)CC(N)c1ccc2c(c1)OCO2 (stereo not given)	·	1	-14.2	-18.1	-4.6
OCCN1CCN(C2Cc3cc(Cl)ccc3Sc3ccc(Cl)cc32)CC1 (stereo not given) (tested in a mixture with another compound)	-0.874	0.221	92.7	-30.5	54.6*
O=S(=O)(Cc1ccc(Cl)cc1)Nc1ccc2c(c1)OCO2	-1.81*	·	-1.5	-12.6	-5.5
COc1ccc(/C=N/OCC(=O)Nc2ccc3c(c2)OCO3)c(OC)c1	0.354	-1.82	13.8	56.1*	-4.2
O=C(CCC(=O)N1CCN(S(=O)(=O)c2ccc(Cl)cc2)CC1)Nc1cccc(Br)c1	-0.772	0.00892	25.2	83.2*	6.5
CSc1ccccc1C(=O)C1CCCN(S(=O)(=O)N(C)C)C1 (stereo not given)	·	2.61	5.8	24.4	88.7*
CCN1C(c2ccccc2)=C(c2ccccc2)S/C1=C\C=C1/SC(=S)N(C)C1=O	·	·	·	·	8.1
CCCNc1sc(S(=O)(=O)CCC)nc1S(=O)(=O)c1ccc(C)cc1	0.0279	-0.636	-12.9	1.0	-3.6
O=C1c2cccc(O)c2C(=O)c2c(O)cccc21	·	0.396	16.6	-3.3	-7.6
CCOC(=O)c1c(NC(=O)/C=C/c2ccc(C)o2)sc(C)c1C	·	·	0.6	-30.8	-5.2
O=C(Oc1c(CN2CCOCC2)cc(Cl)c2cccnc12)c1ccccc1F	-0.00673	-0.142	-3.0	0.7	100.6*
CSc1cccc(CN2CCCC(CNC(=O)c3ccc(F)cc3)C2)c1 (stereo not given)	·	-0.313	-7.5	-3.3	77.3*
COc1cccc(C2C(C(=O)Nc3ccccc3)=C(C)N=c3s/c(=C/c4ccc(OCC(=O)O)cc4)c(=O)n32)c1 (stereo not given)	·	-0.433	4.9	-53.3	40.7
CCOc1ccc(/C=C2/SC(=O)NC2=S)cc1	4.36*	68.5*	64.4	-19.3	6.5
CCC(=O)N1C(Cc2ccccc2)COC1(C)C (stereo not given)	-0.198	0.507	-9.0	-4.2	-6.5
SMILES	ROMK primary	Cl transport mod	WT yeast gro inh	m-calpain inh	L major viab
Cc1cccn2c(/C=N/OCc3cccc(F)c3)c(-c3ccc(Cl)cc3)nc12	·	0.337	36.1	-42.4	56.1*
O=C1OC(NCc2cccnc2)(c2ccc(Cl)cc2)c2ccccc21 (stereo not given)	·	·	-2.5	18.2	3.7
COc1cc(CNCCO)cc(Cl)c1OCc1ccc(Cl)cc1Cl	-0.55	0.917	85.4	30.7	100.3*
O=S(=O)([O-])C/C(=C\c1ccc(Cl)cc1)c1cc[n+](CCO)cc1	0.881	0.0513	-15.0	-23.7	-3.7
Cc1ccc2[nH]c(=O)c3cc(C(=O)N(C)c4ccccc4C)sc3c2c1	0.287	0.183	·	-36.6	·
COC(=O)c1ccc(=O)n(-c2ccc(OC)cc2)c1	-0.233	8.16*	5.0	-73.5	-3.8
CC1CCN(C2CCN(C(=O)c3ccccc3F)CC2)CC1	·	-0.113	·	-12.1	·
CCn1c(=NC(=O)c2ccc(S(=O)(=O)N3CCOCC3)cc2)sc2cccc(OC)c21	-0.526	·	36.7	-69.7	99.8*
COc1cccc(-c2nnc(SC(C(=O)c3c[nH]c4ccccc34)c3ccccc3)n2C)c1 (stereo not given)	·	-0.936	4.3	6.8	98.1*
CCN(CC(=O)NCc1ccc(Cl)cc1)Cc1cc(=O)n2ccsc2n1	1.56	0.0207	-6.0	-28.9	3.2
OCCN1CCN(c2cc(C(F)(F)F)nc3ccccc23)CC1	-0.0223	0.362	·	-11.0	·
Cc1cc(C)c(C(=O)COC(=O)CCNS(=O)(=O)c2c(Cl)cccc2Cl)cc1C	·	-0.802	37.3	50.6*	73.5*
O=C(O)CCn1c(CO)nc2ccccc21	0.00657	0.15	0.7	28.4	0.0
CC1(C)CC2CC(C)(CN2C(=O)c2cc(-c3ccccc3O)on2)C1 (stereo not given)	·	1.06	63.3*	23.4	18.4
COc1ccc(-c2nnc(SC(C)C(=O)Nc3nccs3)n2-c2ccccc2)cc1OC (stereo not given)	·	·	-12.9	-18.9	53.8*
CC(C)(C)c1ccc(OCCC(=O)NC2=NCCS2)cc1	-1.29	-0.0161	76.5*	-16.5	0.1
C=C(C)CNC(=S)N/N=C1\CCCCc2ccccc21	·	11*	64.9*	13.2	98.8*
CC12CCC(C1)C(C)(C)C2OC(=O)c1ccccc1C(=O)O (stereo not given)	·	0	·	4.2	·
CCN(CC)CCn1c(=S)[nH]c2cc(Cl)ccc2c1=O	·	25.5*	-12.8	-14.1	11.7
O=C(CSCC(=O)Nc1ccccc1)N/N=C/c1c(O)ccc2ccccc12	·	-0.0609	1.6	1.4	99.6*
CCOc1ccc(CNCc2cccnc2)cc1	0.189	0.252	-8.4	3.9	89.5*
O=C(Nc1nc2ccccc2s1)NC1CCCCC1	0.207	-2.19	14.0	14.2	5.8
Cc1cccc(-c2cc3nc(-c4ccccc4)cc(N4CCC5(CC4)OCCO5)n3n2)c1	-1.24	-0.478	35.1	-145.8	47.2
O=C(c1ccco1)N1CCN(C(=O)c2ccc(COc3ccc(Cl)cc3Cl)o2)CC1	·	-3.4*	·	·	2.3
CN(C)c1ccc(C2CNC(c3ccc(Cl)c([N+](=O)[O-])c3)c3[nH]c4ccccc4c32)cc1 (stereo not given)	·	-0.909	·	-36.2	·
Cc1cc(NC(=O)C2CCCC2)nc2c1c(=O)oc1ccccc12	-0.0489	·	26.1	21.7	25.2
